Results published in PubChem BioAssay (EPA / NIEHS).
Activity calls are given as the source filed them. The calls were made as follows: active = hit-call score of the fitted dose curve at least 0.9, where 1 is the maximum; inactive = score below 0.9.

Tests used:
[1] = ATG_E_Box_CIS: Attagene CIS-FACTORIAL HepG2 Assay for human Enhancer Box (E-box) (AID 2282936); conditions: HepG2 E-box cis-reporter transcription, actives raise or lower the signal
How it was run: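 Endogenous transcription factor activity was sensed in human HepG2 liver cells through transfected cis-promoter reporter units. After 24 h of dosing, total RNA was reverse-transcribed and reporter cDNA resolved by capillary electrophoresis.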

[2] = ATG_M_61_CIS: Attagene CIS-FACTORIAL HepG2 Assay for M61 Transcription Factor (Internal Marker) (AID 2282937); conditions: HepG2 Attagene CIS-FACTORIAL M61 internal marker reporter; actives raise or lower the signal
How it was run: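 Human liver HepG2, transient MRTU transfection (cis promoter elements), 24 h compound. Total RNA → oligo(dT) RT → PCR → FAM label → HpaI → CE. Internal background marker; bidirectional fitting, DMSO = baseline.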

[3] = ATG_EGR_CIS: Attagene CIS-FACTORIAL HepG2 Assay for human Early Growth Response 1 (EGR1) (AID 2282938); conditions: HepG2 Attagene CIS-FACTORIAL EGR reporter mRNA; actives raise or lower the signal
How it was run: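 Transient transfection of human HepG2 with multiple cis-regulated reporter units, chemical exposure 24 h, total RNA isolated. Reverse transcription, PCR, fluorescent labelling and capillary electrophoresis quantify reporter transcripts; activity fitted bidirectionally against DMSO.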

[4] = ATG_M_19_CIS: Attagene CIS-FACTORIAL HepG2 Assay for M19 Transcription Factor (Internal Marker) (AID 2282939); conditions: HepG2 Attagene CIS-FACTORIAL M19 internal marker reporter; actives raise or lower the signal
How it was run: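 Readout: fluorescent reporter-transcript fragments by capillary electrophoresis after RT-PCR. Human HepG2 liver cells carried transfected MRTU constructs reporting endogenous transcription-factor activity; exposure 24 h. Gain or loss of signal fitted relative to DMSO.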

[5] = target: Hepatocyte nuclear factor 3-beta (Homo sapiens) (UniProt Q9Y261); assay: ATG_FoxA2_CIS: Attagene CIS-FACTORIAL HepG2 Assay for human Forkhead box A2 (FOXA2) (AID 2282942); conditions: HepG2 cis-reporter transcription factor activity, 24 h; actives raise or lower the signal
How it was run: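 Transient MRTU transfection of HepG2 liver cells; 24 h treatment; total RNA → oligo(dT) RT → PCR → FAM primer extension → HpaI cut → CE. Bidirectional fit vs DMSO.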

[6] = ATG_FoxO_CIS: Attagene CIS-FACTORIAL HepG2 Assay for human Forkhead box O (FoxO) (AID 2282943); conditions: HepG2 Attagene cis-reporter, FoxO element, mRNA; actives raise or lower the signal
How it was run: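 24 h chemical exposure, HepG2 with transient cis-MRTU transfection. RNA extraction, oligo(dT) RT, reporter-specific PCR, primer-extension labelling, HpaI digestion, CE fragment analysis; bidirectional fit, DMSO baseline.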

[7] = ATG_GATA_CIS: Attagene CIS-FACTORIAL HepG2 Assay for human GATA Binding Protein (AID 2282944); conditions: HepG2 GATA cis-element reporter, Attagene multiplex mRNA; actives raise or lower the signal
How it was run: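 Read-out: fluorescent reporter mRNA fragments resolved by capillary electrophoresis after RT-PCR. Human liver HepG2 cells carried transiently transfected cis-regulated reporter constructs; chemicals incubated 24 h; gain or loss of signal fitted relative to DMSO.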

[8] = ATG_GLI_CIS: Attagene CIS-FACTORIAL HepG2 Assay for human Zinc Finger Protein GLI1 (AID 2282945); conditions: HepG2, Attagene cis-factorial reporter mRNA, GLI element; actives raise or lower the signal
How it was run: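 HepG2 cells transiently transfected with cis-promoter multiplexed reporter units report endogenous transcription factor activity. After 24 h chemical exposure, reporter mRNA was quantified by RT-PCR, 6-FAM labelling, HpaI digestion and capillary electrophoresis, with bidirectional fitting against DMSO.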

[9] = target: Bile acid receptor (Homo sapiens) (UniProt Q96RI1); assay: ATG_IR1_CIS: Attagene CIS-FACTORIAL HepG2 Assay for human Nuclear Receptor Subfamily 1 Group H Member 4 (NR1H4), IR1 submotif (AID 2282946); conditions: IR1 reporter transcription, actives raise or lower the signal
How it was run: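 Readout: reporter transcript levels by RT-PCR with fluorescent capillary electrophoresis, from HepG2 cells transiently transfected with multiplexed cis-regulated reporters and dosed 24 h. Gain- or loss-of-signal fitted versus DMSO negative control.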

[10] = ATG_GRE_CIS: Attagene CIS-FACTORIAL HepG2 Assay for human Glucocorticoid Response Elements (GRE) (AID 2282947); conditions: HepG2 GRE cis-reporter, Attagene multiplex mRNA; actives raise or lower the signal
How it was run: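 Cells (HepG2) bearing transfected cis-promoter reporter transcription units were treated with chemical for 24 hours. Reporter mRNA was measured via RT-PCR with capillary electrophoresis, and activity was fitted in both directions relative to DMSO.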

[11] = ATG_M_32_CIS: Attagene CIS-FACTORIAL HepG2 Assay for M32 Transcription Factor (Internal Marker) (AID 2282949); conditions: HepG2 Attagene cis-factorial M32 reporter, mRNA; actives raise or lower the signal;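 also: background control marker of the multiplexed CIS panel rather than a real target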
How it was run: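 HepG2 human liver cells transiently transfected with cis-promoter-driven multiple reporter transcription units, dosed 24 h. Reporter mRNA quantified by RT-PCR, FAM-labelled primer extension, HpaI digest and capillary electrophoresis; bidirectional fit versus DMSO baseline.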

[12] = ATG_M_06_CIS: Attagene CIS-FACTORIAL HepG2 Assay for M06 Transcription Factor (Internal Marker) (AID 2282950); conditions: HepG2 Attagene CIS-FACTORIAL M06 internal marker reporter; actives raise or lower the signal
How it was run: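 Terse: HepG2, transient MRTU transfection (FuGene 6), 24 h dosing; total RNA, oligo(dT) RT, PCR, FAM label, HpaI cut, capillary electrophoresis; bidirectional fit vs DMSO baseline; background-control endpoint.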

[13] = target: Hypoxia-inducible factor 1-alpha (Homo sapiens) (UniProt Q16665); assay: ATG_HIF1a_CIS: Attagene CIS-FACTORIAL HepG2 Assay for human Hypoxia Inducible Factor 1 (HIF1A) (AID 2282951); conditions: HepG2 Attagene cis-factorial HIF1a reporter transcription; actives raise or lower the signal
How it was run: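 Transient MRTU transfection of human HepG2 liver cells, 24 h compound treatment, then total RNA isolation, oligo(dT) reverse transcription, PCR amplification, fluorescent labelling and capillary electrophoresis of reporter fragments. Gain or loss relative to DMSO.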

[14] = target: Hepatocyte nuclear factor 6 (Homo sapiens) (UniProt Q9UBC0); assay: ATG_HNF6_CIS: Attagene CIS-FACTORIAL HepG2 Assay for human Hepatocyte Nuclear Factor 6 (HNF6) (AID 2282952); conditions: HepG2 Attagene cis-factorial HNF6 reporter transcription; actives raise or lower the signal
How it was run: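 First, HepG2 cells were transfected with the multiplexed cis reporter library and dosed with chemical for 24 h. Next, RNA was reverse-transcribed, PCR-amplified and fluorescently labelled. Finally, HpaI-digested fragments were read by capillary electrophoresis.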

[15] = target: Heat shock factor protein 1 (Homo sapiens) (UniProt Q00613); assay: ATG_HSE_CIS: Attagene CIS-FACTORIAL HepG2 Assay for human Heat Shock Transcription Factor 1 (HSE) (AID 2282953); conditions: HepG2 HSE cis-reporter, Attagene RNA transcription; actives raise or lower the signal
How it was run: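 Read-out: fluorescence of reporter-specific RT-PCR fragments separated by capillary electrophoresis. HepG2 carrying transfected cis-element reporter units; 24 h dosing; activity fitted in both directions relative to DMSO baseline.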

[16] = ATG_MRE_CIS: Attagene CIS-FACTORIAL HepG2 Assay for human Metal Responsive Element (MRE) (AID 2282954); conditions: HepG2 MRE cis-reporter transcription, Attagene multiplex; actives raise or lower the signal
How it was run: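 Cells were transfected with cis-promoter reporter transcription units, then dosed for 24 h. RNA was reverse-transcribed, amplified, fluorescently labelled and resolved by capillary electrophoresis, and activity was fitted in both directions relative to DMSO.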

[17] = ATG_PBREM_CIS: Attagene CIS-FACTORIAL HepG2 Assay for human Phenobarbital-responsive Enhancer Module (PBREM) (AID 2282955); conditions: HepG2 PBREM cis-reporter, Attagene multiplexed transcription; actives raise or lower the signal
How it was run: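 Endogenous transcription factors in human liver HepG2 cells drive a PBREM cis-element reporter, whose transcript level after 24 h treatment is quantified by RT-PCR with capillary electrophoresis; activity fitted in both directions against DMSO.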

[18] = ATG_Ets_CIS: Attagene CIS-FACTORIAL HepG2 Assay for human Erythroblast Transformation Specific (ETS) (AID 2282941); conditions: HepG2 ETS cis-reporter transcription, actives raise or lower the signal
How it was run: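 Multiplexed reporter transcript profiling: HepG2, 24 h treatment, total RNA to cDNA, PCR, 6-FAM labelling, HpaI cut, capillary electrophoresis. Gain- or loss-of-signal fitted against DMSO.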

[19] = ATG_ISRE_CIS: Attagene CIS-FACTORIAL HepG2 Assay for human Interferon Regulatory Factor 1 (IRF1) binding to an Interferon-Stimulated Response Element (ISRE) (AID 2282948); conditions: HepG2 ISRE cis-reporter (Attagene), mRNA transcription readout; actives raise or lower the signal
How it was run: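 Signal reflects induction or loss of ISRE-linked reporter mRNA in transiently transfected HepG2 cells after a 24 h treatment, detected by fluorescent RT-PCR fragments on capillary electrophoresis and normalised to DMSO.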

[20] = ATG_ERE_CIS: Attagene CIS-FACTORIAL HepG2 Assay for Estrogen Response Element (ERE) (AID 2282940); conditions: HepG2 ERE cis-reporter, Attagene RNA transcript; actives raise or lower the signal
How it was run: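 Readout: reporter mRNA induction by RT-PCR, FAM-labelled primer extension, HpaI digestion and capillary electrophoresis, 24 h after dosing transfected HepG2 cells. Endogenous transcription factors act on cis-element-regulated reporters. Gain or loss fitted against DMSO.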

Measured: AC50

Chain of Hepatocyte nuclear factor 3-beta (Homo sapiens) (Q9Y261 whole entry, looked up): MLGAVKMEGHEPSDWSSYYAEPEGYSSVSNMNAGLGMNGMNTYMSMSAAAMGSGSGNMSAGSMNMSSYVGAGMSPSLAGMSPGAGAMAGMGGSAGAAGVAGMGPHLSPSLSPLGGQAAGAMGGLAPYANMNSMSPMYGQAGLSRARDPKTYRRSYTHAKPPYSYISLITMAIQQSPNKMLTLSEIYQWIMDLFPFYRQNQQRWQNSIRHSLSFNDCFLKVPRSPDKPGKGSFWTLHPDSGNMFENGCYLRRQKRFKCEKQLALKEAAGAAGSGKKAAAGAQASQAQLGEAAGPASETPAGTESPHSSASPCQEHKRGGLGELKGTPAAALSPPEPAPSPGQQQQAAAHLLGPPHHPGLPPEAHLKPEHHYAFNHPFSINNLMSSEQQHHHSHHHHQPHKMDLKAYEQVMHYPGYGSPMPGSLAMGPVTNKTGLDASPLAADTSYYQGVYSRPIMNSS
Chain of Hypoxia-inducible factor 1-alpha (Homo sapiens) (Q16665 whole entry, looked up, the tested form may be a part): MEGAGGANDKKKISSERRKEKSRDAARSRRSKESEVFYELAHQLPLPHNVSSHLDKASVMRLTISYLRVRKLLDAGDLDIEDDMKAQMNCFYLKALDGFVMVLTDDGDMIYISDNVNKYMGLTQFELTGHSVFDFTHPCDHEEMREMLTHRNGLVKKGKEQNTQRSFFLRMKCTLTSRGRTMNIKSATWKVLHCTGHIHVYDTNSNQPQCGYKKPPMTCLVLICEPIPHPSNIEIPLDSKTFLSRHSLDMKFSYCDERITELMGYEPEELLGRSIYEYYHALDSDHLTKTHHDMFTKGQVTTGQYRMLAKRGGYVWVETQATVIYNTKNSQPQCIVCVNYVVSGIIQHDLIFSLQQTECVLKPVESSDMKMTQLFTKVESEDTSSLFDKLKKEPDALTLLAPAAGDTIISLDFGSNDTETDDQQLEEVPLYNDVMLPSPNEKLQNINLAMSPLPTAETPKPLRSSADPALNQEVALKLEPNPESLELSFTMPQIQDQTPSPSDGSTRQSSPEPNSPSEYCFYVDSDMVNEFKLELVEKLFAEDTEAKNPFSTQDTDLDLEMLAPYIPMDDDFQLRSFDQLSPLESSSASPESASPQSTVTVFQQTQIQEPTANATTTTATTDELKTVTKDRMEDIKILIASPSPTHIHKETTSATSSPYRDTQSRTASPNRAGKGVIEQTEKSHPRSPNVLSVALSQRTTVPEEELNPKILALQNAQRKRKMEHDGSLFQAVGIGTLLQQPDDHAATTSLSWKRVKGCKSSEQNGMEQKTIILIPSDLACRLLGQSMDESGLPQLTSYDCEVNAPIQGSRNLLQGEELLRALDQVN
Chain of Hepatocyte nuclear factor 6 (Homo sapiens) (Q9UBC0 whole entry, looked up, the tested form may be a part): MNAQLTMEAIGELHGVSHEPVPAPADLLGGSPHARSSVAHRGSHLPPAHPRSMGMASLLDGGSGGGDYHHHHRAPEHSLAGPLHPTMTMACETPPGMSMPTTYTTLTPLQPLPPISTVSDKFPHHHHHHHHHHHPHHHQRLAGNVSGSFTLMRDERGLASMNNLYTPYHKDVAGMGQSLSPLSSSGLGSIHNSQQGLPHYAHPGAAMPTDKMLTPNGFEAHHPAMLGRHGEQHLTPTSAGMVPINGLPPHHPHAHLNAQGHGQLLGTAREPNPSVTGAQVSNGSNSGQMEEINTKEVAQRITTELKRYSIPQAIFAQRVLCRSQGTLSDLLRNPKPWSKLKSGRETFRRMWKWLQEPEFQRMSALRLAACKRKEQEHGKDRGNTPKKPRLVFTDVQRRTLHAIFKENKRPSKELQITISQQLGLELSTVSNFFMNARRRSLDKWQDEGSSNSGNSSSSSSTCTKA
Chain of Heat shock factor protein 1 (Homo sapiens) (Q00613 whole entry, looked up, the tested form may be a part): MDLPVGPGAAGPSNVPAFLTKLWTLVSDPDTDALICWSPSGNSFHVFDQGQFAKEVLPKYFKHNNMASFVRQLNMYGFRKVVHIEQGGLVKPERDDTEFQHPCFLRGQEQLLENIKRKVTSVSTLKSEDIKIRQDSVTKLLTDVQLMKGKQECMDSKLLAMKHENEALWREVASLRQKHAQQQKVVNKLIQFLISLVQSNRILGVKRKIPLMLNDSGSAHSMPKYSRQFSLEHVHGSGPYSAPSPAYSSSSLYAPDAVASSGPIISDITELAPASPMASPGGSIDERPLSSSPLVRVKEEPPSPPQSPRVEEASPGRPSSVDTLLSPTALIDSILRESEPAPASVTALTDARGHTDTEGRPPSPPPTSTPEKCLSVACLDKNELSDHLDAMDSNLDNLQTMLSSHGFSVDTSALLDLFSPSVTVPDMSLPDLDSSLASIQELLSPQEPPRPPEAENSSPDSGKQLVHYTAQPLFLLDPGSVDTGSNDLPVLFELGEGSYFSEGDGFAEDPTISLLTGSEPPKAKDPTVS
Chain of Bile acid receptor (Homo sapiens) (Q96RI1 whole entry, looked up): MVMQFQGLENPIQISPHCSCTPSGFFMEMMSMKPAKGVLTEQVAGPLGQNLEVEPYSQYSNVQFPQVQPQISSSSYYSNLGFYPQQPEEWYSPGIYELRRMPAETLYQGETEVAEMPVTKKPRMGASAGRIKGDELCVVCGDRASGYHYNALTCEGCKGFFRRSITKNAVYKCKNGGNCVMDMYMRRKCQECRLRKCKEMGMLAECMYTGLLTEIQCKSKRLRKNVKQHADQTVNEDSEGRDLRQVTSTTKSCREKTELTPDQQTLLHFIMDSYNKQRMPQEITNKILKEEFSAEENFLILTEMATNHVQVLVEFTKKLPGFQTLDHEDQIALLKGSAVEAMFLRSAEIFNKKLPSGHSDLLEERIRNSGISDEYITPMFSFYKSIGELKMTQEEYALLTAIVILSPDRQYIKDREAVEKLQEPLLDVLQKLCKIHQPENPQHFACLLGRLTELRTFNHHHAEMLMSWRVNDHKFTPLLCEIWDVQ

C=C(C)C(=O)OCC(CC)(COC(=O)C(=C)C)COC(=O)C(=C)C
not listed: [18] | [19] | [20]
inactive: all other assays above

CCCCC(CC)C(=O)OC(C)C (configuration not stated)
not listed: [4] | [17] | [20]
inactive: all other assays above

CCCCCCCC/C=C\CCCCCCCC(=O)OCC
not listed: [4] | [9] | [20]
inactive: all other assays above

CC(C)CCCCCCc1ccc(OCCOCCO)cc1
not listed: [4] | [5] | [9] | [10] | [12]
inactive: all other assays above

CCc1cc(Cc2cc(CC)cc(C(C)(C)C)c2O)c(O)c(C(C)(C)C)c1
active: [3] 18.5 µM | [8] 17.1 µM | [19] 17.4 µM | [13] 16.7 µM | [15] 18.5 µM
not listed: [4] | [16] | [18] | [20]
inactive: all other assays above

[O-]n1ccccc1=S.[O-]n1ccccc1=S.[Zn+2]
active: [1] 0.976 µM | [19] 1.07 µM | [15] 0.937 µM | [16] 0.923 µM
not listed: [4] | [7] | [9] | [20]
inactive: all other assays above

Cc1c(OCC(F)(F)F)ccnc1CS(=O)c1nc2ccccc2[nH]1 (configuration not stated)
active: [3] 27.8 µM | [16] 73.1 µM
not listed: [13] | [15] | [18] | [20]
inactive: all other assays above

C=C(C)[C@@H]1CC=C(C)C(=O)C1
not listed: [9] | [12] | [15] | [16] | [17] | [18] | [20]
inactive: all other assays above

CC(=O)OCCCc1ccccc1
not listed: [4] | [5] | [10] | [14] | [17] | [20]
inactive: all other assays above

O=CN1CCOCC1
active: [13] 51.7 µM
not listed: [4] | [9] | [10] | [17] | [19]
inactive: all other assays above

COC(=O)c1ccc(C)cc1C1=NC(C)(C(C)C)C(=O)N1 (configuration not stated) (tested in a mixture with another compound)
not listed: [4] | [5] | [9] | [12] | [14] | [20]
inactive: all other assays above

CC=Cc1ccc(OCC)c(O)c1
not listed: [4] | [9] | [19] | [20]
inactive: all other assays above

COCCOCCOCCO
not listed: [4] | [5] | [9] | [13] | [15] | [20]
inactive: all other assays above

COc1ccc(CCO)cc1
active: [10] 183 µM
not listed: [4] | [9] | [15] | [18] | [20]
inactive: all other assays above

[Cl][Au]([Cl])[Cl]
not listed: [4] | [6] | [17] | [20]
inactive: all other assays above

C=C(C)C(=O)OCCOCCOCCOCCOC(=O)C(=C)C
not listed: [4] | [10] | [12] | [18] | [20]
inactive: all other assays above

CC(C)(C)CC(C)(C)c1ccc(OCCOCC[N+](C)(C)Cc2ccccc2)cc1
active: [1] 12.3 µM
not listed: [4] | [16] | [17] | [20]
inactive: all other assays above
